# Measurements taken from PubChem BioAssay (NCATS).
# Inconclusive results are not listed. Where a call stands in place of a potency, no number is given. Active and inactive are the calls of the source. Calls come from the whole dose curve; as a rule, active = well fitted inhibition curve with a large enough effect; inconclusive = small, poorly fitted or top-dose-only effect; inactive = flat fitted curve, though single readings scatter.
# Legend:
# Experiment in all cases: qHTS profiling for inhibitors of Plasmodium falciparum proliferation (AID 504749); note: nearly all actives have a fitted effect of over 60% in size
# Conditions in all cases: P. falciparum in erythrocytes, SYBR Green DNA, 72 h; series mostly up to 28.7 µM
# [1] = system: CP194
# Method in brief: (§1)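 Readout was DNA-dye fluorescence from lysed cultures, ex 485/em 535 nm. Parasitized red cells had grown 72 h with compound; data scaled between 0.29 uM artemisinin and DMSO wells and corrected using vehicle-only plates.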
# [2] = system: CP211
# Method in brief: as §1
# [3] = system: CP215
# Method in brief: as §1
# [4] = system: CP217
# Method in brief: as §1
# [5] = system: CP247
# Method in brief: as §1
# [6] = system: CP262
# Method in brief: as §1
# [7] = system: CP192
# Method in brief: as §1
# [8] = system: CP201
# Method in brief: as §1
# [9] = system: CP237
# Method in brief: as §1
# [10] = system: CP203
# Method in brief: as §1
# [11] = system: CP238
# Method in brief: as §1
# [12] = system: CP250
# Method in brief: as §1
# [13] = system: CP256
# Method in brief: as §1
# [14] = system: CP260
# Method in brief: as §1
# [15] = system: CP265
# Method in brief: as §1
# [16] = system: CP266
# Method in brief: as §1
# [17] = system: CP268
# Method in brief: as §1
# [18] = system: CP269
# Method in brief: as §1
# [19] = system: CP252
# Method in brief: as §1
# Potency is the fitted concentration of half-maximal effect.
structure (smiles),measurement,setting,value
Cc1ccc2c(Br)cc(Br)c(O)c2n1,Potency,[1],13.5 µM (active)
same,Potency,[2],15.1 µM (active)
same,Potency,[3],9.53 µM (active)
same,Potency,[4],10 µM (active)
same,Potency,[5],11.2 µM (active)
same,Potency,[6],inactive
CC(C)(Cc1c[nH]c2ccccc12)NCC(O)COc1ccccc1C#N (centres undefined),Potency,[7],inactive
same,Potency,[8],inactive
same,Potency,[3],inactive
same,Potency,[9],10 µM (active)
Cc1cc(CC(=O)O)c(C)n1-c1ccc(Cl)cc1,Potency,[7],inactive
same,Potency,[1],inactive
same,Potency,[8],inactive
same,Potency,[10],inactive
same,Potency,[2],inactive
same,Potency,[3],inactive
same,Potency,[11],inactive
same,Potency,[5],inactive
same,Potency,[12],inactive
same,Potency,[13],inactive
same,Potency,[14],inactive
same,Potency,[6],inactive
same,Potency,[15],inactive
same,Potency,[16],inactive
same,Potency,[17],inactive
same,Potency,[18],inactive
CC(C)[N+](C)(C)CC(O)COc1cccc2ccccc12 (centres undefined),Potency,[8],inactive
same,Potency,[10],inactive
same,Potency,[4],inactive
same,Potency,[11],inactive
same,Potency,[5],inactive
same,Potency,[19],inactive
same,Potency,[6],inactive
same,Potency,[15],inactive
same,Potency,[17],inactive
CN1CCC[C@@H]1CCO[C@](C)(c1ccccc1)c1ccc(Cl)cc1,Potency,[7],inactive
same,Potency,[8],inactive
same,Potency,[2],inactive
same,Potency,[3],inactive
same,Potency,[11],inactive
same,Potency,[13],inactive
same,Potency,[14],inactive
same,Potency,[6],inactive
same,Potency,[15],inactive
CN1CCN(c2c(F)cc3c(=O)c(C(=O)O)cn4c3c2SCC4)CC1,Potency,[7],inactive
same,Potency,[1],inactive
same,Potency,[8],inactive
same,Potency,[10],inactive
same,Potency,[11],inactive
same,Potency,[5],inactive
same,Potency,[12],inactive
same,Potency,[6],inactive
same,Potency,[16],inactive
COc1ccc(C(=O)c2ccccc2)c(O)c1,Potency,[7],inactive
same,Potency,[1],inactive
same,Potency,[8],inactive
same,Potency,[10],inactive
same,Potency,[2],inactive
same,Potency,[3],inactive
same,Potency,[4],inactive
same,Potency,[9],inactive
same,Potency,[11],inactive
same,Potency,[5],inactive
same,Potency,[19],inactive
same,Potency,[13],inactive
same,Potency,[6],inactive
same,Potency,[16],inactive
same,Potency,[17],inactive
same,Potency,[18],inactive
COc1cc(O)c(C(=O)c2ccccc2)cc1S(=O)(=O)O,Potency,[7],inactive
same,Potency,[1],inactive
same,Potency,[8],inactive
same,Potency,[10],inactive
same,Potency,[2],inactive
same,Potency,[3],inactive
same,Potency,[4],inactive
same,Potency,[9],inactive
same,Potency,[11],inactive
same,Potency,[5],inactive
same,Potency,[12],inactive
same,Potency,[19],inactive
same,Potency,[6],inactive
same,Potency,[16],inactive
same,Potency,[17],inactive
CN1CCc2cccc3c2[C@H]1Cc1ccc(O)c(O)c1-3,Potency,[9],6.31 µM (active)
same,Potency,[12],8.91 µM (active)
same,Potency,[14],11.2 µM (active)
same,Potency,[16],8.49 µM (active)
same,Potency,[18],16.9 µM (active)
C[N+]1(C)CCC(=C(c2ccccc2)c2ccccc2)CC1,Potency,[1],inactive
same,Potency,[8],inactive
same,Potency,[10],inactive
same,Potency,[2],inactive
same,Potency,[3],inactive
same,Potency,[4],inactive
same,Potency,[9],inactive
same,Potency,[11],inactive
same,Potency,[5],inactive
same,Potency,[12],inactive
same,Potency,[19],inactive
same,Potency,[15],inactive
CCN(CC)CCOc1ccc2c(c1)C(=O)c1cc(OCCN(CC)CC)ccc1-2,Potency,[9],12.6 µM (active)
same,Potency,[13],11.2 µM (active)
same,Potency,[6],inactive
CN(C)CCOC(c1ccc(Cl)cc1)c1ccccn1 (centres undefined),Potency,[7],inactive
same,Potency,[2],inactive
same,Potency,[3],inactive
same,Potency,[12],inactive
same,Potency,[6],inactive
same,Potency,[15],7.08 µM (active)
CCNC(=O)/C=C/c1cccc(Br)c1,Potency,[7],inactive
same,Potency,[1],inactive
same,Potency,[8],inactive
same,Potency,[10],inactive
same,Potency,[2],inactive
same,Potency,[3],inactive
same,Potency,[4],inactive
same,Potency,[9],inactive
same,Potency,[11],inactive
same,Potency,[6],inactive
same,Potency,[16],inactive
same,Potency,[17],inactive
same,Potency,[18],inactive
CN1CCN(CCC(=O)N2c3ccccc3Sc3ccc(C(F)(F)F)cc32)CC1,Potency,[7],inactive
same,Potency,[1],inactive
same,Potency,[8],inactive
same,Potency,[3],inactive
same,Potency,[4],inactive
same,Potency,[12],inactive
same,Potency,[13],inactive
same,Potency,[14],inactive
same,Potency,[15],inactive
same,Potency,[17],inactive
same,Potency,[18],inactive
O=C(CN1CCN(Cc2ccc3c(c2)OCO3)CC1)N1c2ccccc2Sc2ccccc21,Potency,[7],inactive
same,Potency,[8],inactive
same,Potency,[4],11.2 µM (active)
same,Potency,[14],8.91 µM (active)
same,Potency,[15],7.94 µM (active)
same,Potency,[16],inactive
CN(C)CCC[C@@]1(c2ccc(F)cc2)OCc2cc(C#N)ccc21,Potency,[7],inactive
same,Potency,[1],inactive
same,Potency,[8],inactive
same,Potency,[2],inactive
same,Potency,[4],inactive
same,Potency,[9],inactive
same,Potency,[11],inactive
same,Potency,[5],inactive
same,Potency,[12],inactive
same,Potency,[19],inactive
same,Potency,[14],inactive
same,Potency,[6],inactive
same,Potency,[15],inactive
same,Potency,[16],inactive
same,Potency,[17],inactive
Cc1cc2c(OCC(CNC(C)(C)C)OC(=O)c3ccccc3)cccc2[nH]1 (centres undefined),Potency,[7],inactive
same,Potency,[1],inactive
same,Potency,[8],inactive
same,Potency,[2],inactive
same,Potency,[4],inactive
same,Potency,[9],11.2 µM (active)
same,Potency,[11],inactive
same,Potency,[12],inactive
same,Potency,[19],inactive
same,Potency,[13],inactive
same,Potency,[14],11.2 µM (active)
same,Potency,[6],inactive
same,Potency,[15],inactive
same,Potency,[16],inactive
NC1CCN(c2nc3c(cc2F)c(=O)c(C(=O)O)cn3-c2ccc(F)cc2F)C1 (centres undefined),Potency,[7],inactive
same,Potency,[5],inactive
same,Potency,[12],inactive
CCCCCCCCCCCCOCCOCCOCCOCCOCCOCCOCCOCCOCCO,Potency,[7],inactive
same,Potency,[1],inactive
same,Potency,[8],inactive
same,Potency,[10],inactive
same,Potency,[2],inactive
same,Potency,[3],inactive
same,Potency,[9],inactive
same,Potency,[6],inactive
same,Potency,[16],inactive
same,Potency,[17],inactive
same,Potency,[18],inactive
CN1CCN(C2=Nc3ccccc3Sc3ccc(Cl)cc32)CC1,Potency,[7],inactive
same,Potency,[2],inactive
same,Potency,[11],inactive
same,Potency,[5],inactive
same,Potency,[12],inactive
same,Potency,[19],inactive
same,Potency,[13],inactive
same,Potency,[16],inactive
same,Potency,[17],inactive
CC(=O)O[C@H]1C[C@@H]2CC[C@@H]3[C@H](CC[C@@]4(C)[C@H]3C[C@H]([N+]3(C)CCCCC3)[C@@H]4OC(C)=O)[C@@]2(C)C[C@@H]1N1CCCCC1,Potency,[1],inactive
same,Potency,[5],inactive
same,Potency,[17],inactive
O=C(CCN1CCN2CCCC2C1)N1c2ccccc2Sc2ccc(Cl)cc21 (centres undefined),Potency,[7],inactive
same,Potency,[1],inactive
same,Potency,[8],inactive
same,Potency,[10],inactive
same,Potency,[2],inactive
same,Potency,[12],inactive
same,Potency,[6],inactive
same,Potency,[15],inactive
same,Potency,[17],inactive
Oc1ccc(Cl)cc1Cc1cc(Cl)ccc1O,Potency,[7],inactive
same,Potency,[1],inactive
same,Potency,[2],inactive
same,Potency,[11],inactive
same,Potency,[5],11.2 µM (active)
same,Potency,[12],inactive
same,Potency,[19],12.6 µM (active)
same,Potency,[6],inactive
same,Potency,[16],inactive
same,Potency,[17],inactive
same,Potency,[18],inactive
Cc1ccc(-c2ncc(Cl)cc2-c2ccc(S(C)(=O)=O)cc2)cn1,Potency,[7],inactive
same,Potency,[1],inactive
same,Potency,[8],inactive
same,Potency,[2],inactive
same,Potency,[14],inactive
same,Potency,[6],inactive
same,Potency,[16],inactive
CC(=O)O[C@]1(C(C)=O)CC[C@H]2[C@@H]3C=C(Cl)C4=CC(=O)CC[C@]4(C)[C@H]3CC[C@@]21C,Potency,[16],10.7 µM (active)
same,Potency,[17],16.9 µM (active)
